Measurements published in PubChem BioAssay.

These compounds were tested against Homeobox protein Hox-A13 (Mus musculus) (UniProt Q62424) (assay: disruptors of Hoxa13 oligonucleotide interaction – biochemical, fluorescence polarization, labeled oligonucleotide, primary screen (AID 1185)). Conditions: Hoxa13:DNA binding, 15 min, higher = more signal, called active from +8 up or from −8 down.
Chain of Homeobox protein Hox-A13 (Mus musculus) (Q62424 whole entry, looked up): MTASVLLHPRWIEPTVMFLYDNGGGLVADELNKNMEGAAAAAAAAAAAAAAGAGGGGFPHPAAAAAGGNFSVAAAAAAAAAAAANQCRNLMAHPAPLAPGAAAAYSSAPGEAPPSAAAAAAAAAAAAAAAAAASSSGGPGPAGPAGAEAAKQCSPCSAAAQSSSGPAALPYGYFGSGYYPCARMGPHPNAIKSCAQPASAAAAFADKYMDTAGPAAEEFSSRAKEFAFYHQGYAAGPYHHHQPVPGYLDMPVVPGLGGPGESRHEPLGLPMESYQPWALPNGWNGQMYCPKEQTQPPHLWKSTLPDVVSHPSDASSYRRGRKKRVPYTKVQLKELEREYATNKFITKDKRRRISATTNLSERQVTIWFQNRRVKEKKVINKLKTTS

z-score, inactive:
O=C1CCCC=C1C(O)CCOCc1ccccc1 (configuration not stated) -0.861
O=C1[C@H]2[C@H]3[C@H](O)[C@H](O)CC(=NOC[C@@H](O)COCc4ccco4)[C@@H]3CC[C@H]2C(=O)N1c1ccc(F)cc1F -4.05
CCOC(=O)NN=C1C[C@@H](O)[C@@H](O)[C@@H]2[C@@H]3C(=O)N(C[C@@H]4CCCO4)C(=O)[C@@H]3CC[C@@H]12 0.513
C[C@@H]1CCC2C(=O)N(Cc3ccccc3)C[C@@H](O)CN2[C@H]1c1ccc(Br)cc1 (some centres not stated) -3.92
COC(=O)[C@H](C)NC(=O)CCC1CC(OC(=O)NCc2cccc3ccccc23)CC2(CCCC(COC(=O)NCCc3ccc(Cl)cc3)O2)O1 (some centres not stated) -1.77
O=C1C[C@@H](O)[C@@H](O)[C@@H]2[C@@H]3C(=O)N(C4CCCCC4)C(=O)[C@@H]3CC[C@H]12 0.34
CC(C)CON=C1[C@H]2CCn3c(=O)n(-c4ccccc4)c(=O)n3[C@H]2[C@H](O)[C@@H]2O[C@H]12 -0.738
